ChEMBL document CHEMBL4513216, “Probing the Open Global Health Chemical Diversity Library for Multistage-Active Starting Points for Next-Generation Antimalarials” (ACS Infect Dis, 2020)
Among all 69,000 compounds or so, about 8,600 (12%) showed an effect of 50% or more. Shown is part of a subset that was picked to be rich in strong results.

These compounds were tested on Plasmodium berghei (assay: Screen against P. berghei liver stage (PbLuc), transformed with Luciferase, at 10uM). Conditions: tested at 10 uM.
Type: functional, HepG2
Work on `O=C(Nc1ccccc1F)C1=NOC2(CCNCC2)C1` yielded an INHIBITION of -18.5%.
`N#CCCN(CC1CCCO1)C(=O)c1ccc(C#N)cc1` (stereo not given) showed an INHIBITION of -5.31%.
In the case of `CNS(=O)(=O)CC(=O)N1CCC(c2cc3ccccc3[nH]2)CC1`, the INHIBITION is reported as 18.6%.
With `Cc1nnc(CN(CCc2ccccc2)C2CCN(C)CC2)s1` the INHIBITION was 4.12%.
Compound `Fc1cccc(-c2nnn3c2COC(CNCc2ccsc2)C3)c1` (stereo not given) has an INHIBITION of 52%.
For `NCCn1nc(C2CCN(Cc3ccccc3Cl)C2)c2nccnc21` (stereo not given), the INHIBITION was -49%.
Work on `Cc1noc(C(C)C)c1C(=O)NCCC(=O)N1CCCCC1` yielded an INHIBITION of -18%.
`O=C(NCCO)C1(Cc2ccccc2-c2ccncc2)CCOCC1` gave an INHIBITION of -17.7%.
Work on `Cc1cnn(CC2CN(CCS(C)(=O)=O)CCO2)c1` (stereo not given) yielded an INHIBITION of -31.4%.
Compound `Cc1cc(NC(=O)c2ccc(C)c(F)c2)[nH]n1` has an INHIBITION of -30.8%.
Work on `Clc1ccc(C2(NCc3noc(C4CC4)n3)CCC2)cc1` yielded an INHIBITION of 8.18%.
`CSc1nccc(N2C[C@H]3CC[C@@H](C2)N(CC2CCC2)C3=O)n1` gave an INHIBITION of 22.3%.
Compound `CNC(=O)[C@@H]1C[C@@H](N)CN1C(=O)CCSCc1ccc(F)cc1` has an INHIBITION of 9.63%.
`NC(=O)N1CCC2(CC1)CN(c1ncccn1)CCO2` gave an INHIBITION of 25.2%.
`O=C(CCN1CCCC1c1cccc2c1OCCO2)N1CCOCC1` (stereo not given) showed an INHIBITION of 57.7%.
For `CN(Cc1cccc(F)c1)C(=O)CN1CCCC1CCc1ccccc1` (stereo not given), the INHIBITION was 5.14%.
Compound `CN(C)c1cnn(CC(=O)N2Cc3ccccc3C2)c(=O)c1` has an INHIBITION of 31.4%.
`CNC(=O)c1cccnc1N1CCC(Oc2ccc(F)cc2)CC1` was tested, and the INHIBITION was 93.6%.
Work on `CC(O)CCN(C)C(=O)Nc1cc(F)cc(Br)c1` (stereo not given) yielded an INHIBITION of 42.6%.
`Cc1ccc(C(=O)N2Cc3c(CN4CCCCC4)nn(C)c3C2)cc1F` showed an INHIBITION of -31%.
Compound `CCCS(=O)(=O)N1C[C@H](N(C)Cc2ccco2)[C@@H]2OCCC[C@@H]21` has an INHIBITION of 40.4%.
Compound `Cc1cc(N(C)C)nc(N2CCCC2c2ccccn2)n1` (stereo not given) has an INHIBITION of -30%.
For `COc1ccc(-c2cc(N)ccn2)c(OC)c1OC`, the INHIBITION was 61.5%.
`O=C1C(N2CCOCC2)CCCN1Cc1cccc(C(F)(F)F)c1` (stereo not given) gave an INHIBITION of 50.8%.
With `Cc1cnc(C(=O)N2C[C@@H](NS(C)(=O)=O)[C@@H]3OCCC[C@@H]32)cn1` the INHIBITION was 35.7%.
With `Cc1cc(S(=O)(=O)N2CC[C@@H](O)C2)c(Cl)cc1F` the INHIBITION was -46.4%.
`CC(C)NC(=O)Cn1cc(-c2ccccc2)ncc1=O` showed an INHIBITION of 12.9%.
In the case of `CSCc1ccc(N2CCC(C(O)Cc3ccccc3)CC2)nc1` (stereo not given), the INHIBITION is reported as 74.3%.
Work on `Cc1ccc(-c2ncc(C(=O)N3CCCN4CCC[C@H]4C3)c(O)n2)cc1` yielded an INHIBITION of 15.2%.
In the case of `CCN(C)Cc1cccc(CNC(=O)CSCc2ccncc2)c1`, the INHIBITION is reported as 35.4%.
